From PubChem BioAssay AID687001 (Broad Institute, 2013)
Entries with a potency or affinity are not part of this list. Active and inactive are the calls of the source.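 How the source made its calls: active means signal-lowering compounds whose fitted half-maximal concentration is at or below twice the top tested dose in every run; inconclusive means runs disagree, flat 30 to 70% inhibition, or poor curve fit; inactive means the rest.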

Target: Protein S100-A4 (Homo sapiens) (UniProt P26447)
Experiment: human S100A4 peptide interaction inhibition curves – biochemical, fluorescence polarization, cherry-picked hits, dose response (AID 687001)
Details: FP, S100A4/TAMRA-myosin IIA peptide binding; series mostly up to 11 µM

Sequence of Protein S100-A4 (Homo sapiens) (P26447 whole entry, looked up): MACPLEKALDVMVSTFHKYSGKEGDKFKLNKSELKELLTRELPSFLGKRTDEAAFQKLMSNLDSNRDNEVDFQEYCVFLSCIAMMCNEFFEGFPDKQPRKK

outcome, inactive:
COc1ccc(Cl)cc1NC(=O)CN(C)C(=O)CCCc1c[nH]c2ccccc12
N#Cc1ccc(-c2ccc([C@@H]3[C@@H](CO)N4C(=O)CN(C(=O)C5CC5)C[C@H]34)cc2)cc1
C[C@@H]1CN([C@@H](C)CO)C(=O)c2cc(/C=C/c3ccccc3)cnc2O[C@H]1CN(C)S(=O)(=O)c1cccs1
